High-throughput results deposited in PubChem by several laboratories.
Most compounds without a hit are left out; they make up all but 0.78% or so of the library.
PolyA inhibitor – yeast polyadenylation inhibition; S. cerevisiae SKY197-pL101 polyadenylation reporter, beta-gal luminescence; efflux-impaired pdr1/pdr3 knockout yeast; score 100 = 6 SD above DMSO; activity score, % at 12 µM; actives 0.02% (n = 300,000);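 active means lowest replicate activity score at least 50, where 100 means six control SD above control mean; inconclusive means lowest score under 50 but half or more replicates reach 50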;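 further: yeast exposed to compound for 9 h at 30 °C; higher score means more reporter readthrough which indicates perturbed polyadenylation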
PKA-R2B act – activates the human PKA-R2B holoenzyme complex; P22694+P31323; PKA-R2B holoenzyme dissociation, Cy5-IP20 fluorescence polarization; R2B truncated from residue 108, S112A mutant; 0% DMSO only, 100% 113 µM cGMP; activation, % at 11.4 µM; actives 0.079% (n = 340,000);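 active means activation above a cutoff set at the mean over all compounds plus 3 SD, cut at about 18% in these data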;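 further: higher means more holoenzyme dissociation and a rise in polarization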
PKA-R1A act – PKA-R1A complex activation; PKA-R1A dissociation, Cy5-IP20 fluorescence polarization; scaled: DMSO 0%, 113 µM cGMP 100%; AID 504707; actives 0.083% (n = 340,000); activation, % at 11.4 µM;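 active means percent activation above the mean of all tested compounds plus 3 SD, cut at about 19% in these data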;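 further: higher means more PKAc released from R1A so a rise in polarization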
Yeast superoxide – lowers age-related superoxide in aged yeast cells; S. cerevisiae aged cells, superoxide DHE fluorescence; stronger effect = lower value; actives 0.18% (n = 330,000); superoxide response (% of plate mean), % at 10 µM; AID 2690;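 active means superoxide response under a set limit, about three screen SD below normal, cut at about 65% in these data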;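 further: yeast aged for seven days with compound at 30 °C before DHE staining; 100% = average MFI of all compound-treated wells on the plate with controls excluded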
JMJD2C inh – inhibitors of human GASC-1 (JMJD2C) demethylase. GST-JMJD2C(1-420) H3K9me3 demethylation, DELFIA europium. Q9H3R0. actives 0.069% (n = 330,000). AID 2099. inhibition, % at 2.35 µM;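 active means more than half of a compound's replicate wells show inhibition beyond 50%, single wells judged on their own value; inconclusive means some, but no more than half, of replicates pass 50% inhibition; inactive means no replicate passes 50% inhibition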;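 further: signal counts dimethyl H3K9 product captured on neutravidin plate; 0% = median of DMSO wells and 100% = 0.3 times that DMSO median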
Target sequence (Q9H3R0 1-420 limits assumed): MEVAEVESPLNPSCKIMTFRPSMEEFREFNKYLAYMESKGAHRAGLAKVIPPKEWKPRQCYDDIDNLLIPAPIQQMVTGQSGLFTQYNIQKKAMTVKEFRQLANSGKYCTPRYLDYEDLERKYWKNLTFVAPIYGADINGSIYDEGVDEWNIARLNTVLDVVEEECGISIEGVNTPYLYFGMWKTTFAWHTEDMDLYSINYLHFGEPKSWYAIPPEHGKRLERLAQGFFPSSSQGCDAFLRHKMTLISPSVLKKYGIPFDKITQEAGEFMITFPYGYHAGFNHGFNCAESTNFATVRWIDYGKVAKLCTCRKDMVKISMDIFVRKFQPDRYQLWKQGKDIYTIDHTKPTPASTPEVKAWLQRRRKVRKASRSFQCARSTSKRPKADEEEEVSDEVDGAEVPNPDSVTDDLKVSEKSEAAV
V-ATPase pHluor – yeast V-ATPase proton transport regulation by pHLuorin | S. cerevisiae, pHLuorin cytosolic pH fluorescence | response, % at 10 µM | actives 0.37% (n = 350,000); in the data active means response mostly above about 7.3%, no sharp cut-off; inactive means mostly below about 5.4%; further: actives read high
V-ATPase pH SP – modulates yeast V-ATPase proton transport; shares compounds with V-ATPase pHluor; S. cerevisiae pHLuorin cytosolic pH; response, % at 10 µM; actives 2% (n = 980); in the data active means response above about 24%;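 further: plate controls were vehicle wells for no effect and positive control wells for full effect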
R2B FP artifact – fluorescence polarization artifact in PKA-R2B activator counter-screen; activation, % at 11.4 µM; AID 504796; shares compounds with PKA-R2B act; FP artifact counterscreen; actives 6% (n = 270); in the data active means activation above about 20%;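 further: Cy5 labelled IP20 peptide probe with compound but no PKA protein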
PKA-R2B act conf – confirmation of human PKA-R2B complex activators | shares compounds with PKA-R2B act | fluorescence polarization, activation | activation, % at 11.4 µM | actives 9% (n = 270); in the data active means activation above about 19%
* = called active by the depositor; ? = inconclusive; . = no result given.

SMILES	PolyA inhibitor	PKA-R2B act	PKA-R1A act	Yeast superoxide	JMJD2C inh	V-ATPase pHluor	V-ATPase pH SP	others
Cc1cc(=O)c(C(=O)O)nn1-c1ccc(Cl)cc1	3	1	0	85	16	3	-1
Cc1ccc(S(=O)(=O)/N=C(/Nc2ccc(O)c(C(=O)O)c2)c2ccccc2)cc1	.	-2	-1	92	-2	12*	-1
CC(=O)c1cccc(S(=O)(=O)N2CCN(c3ccccc3F)CC2)c1	-7	-11	-13	107	-20	12*	-1
Cc1nc(NC(=O)c2cc3c(s2)CCCCC3)sc1C(=O)N(C)C	3	-6	-4	102	-7	0	.
O=C(Cn1ncc2c1-c1ccccc1OC2)Nc1ccc(S(=O)(=O)N2CCCCC2)cc1	.	11	3	92	.	12*	-2
O=C(Nc1ccc(N2CCOCC2)cc1)C1CCN(C(=O)OCc2ccccc2)CC1	-6	0	-8	102	4	4	.
COc1ccc(-c2cc(C(=O)NCCCn3ccnc3)no2)cc1OC	13	-1	-5	100	2	12*	-1
COc1cccc(N2CCN(C(=O)c3ccc(-c4ccccc4)cc3)CC2)c1	-6	2	7	79	-3	-3	.
CCOc1ccc2nc(NCCCNS(=O)(=O)c3ccc(F)cc3)c(C#N)cc2c1	-5	-3	3	123	-5	-2	.
CCCn1nnnc1SCC(=O)NCc1ccc(OC)cc1	0	-2	-9	104	31	1	.
COc1ccccc1NC(=O)CN1CCN(c2ccc(F)cc2)CC1	.	-8	4	.	.	-1	.
O=S(=O)(O)c1cc(O)ccc1O	.	-10	-15	102	2	15*	-2
O=C(N/C(=C\c1ccc(Br)cc1)C(=O)N1CCOCC1)c1ccco1	9	7	3	81	-10	14*	-3
CC(=O)Nc1cccc(C(=O)NNC(=O)c2ccccc2-n2cccc2)c1	.	6	-3	101	.	3	.
CC(C)N(C(=O)CSc1nnnn1C1CCCC1)C(C)C	-1	1	-5	92	-5	8.1*	-2
CC[n+]1c(C)cc(C)n1-c1ccccc1	10	-7	-14	87	8	0	.
CCOC(=O)N=Nc1c(O)n(Cc2ccccc2)c2ccccc12	-22	-2	-7	92	-2	2	-2
O=S(=O)(c1ccccc1Br)N1CCN(c2ncccn2)CC1	6	-6	7	104	3	-3	.
O=C(CNC1CCCCC1)Nc1ccc(Cl)cc1	-2	4	-2	101	-1	3	.
CCOC(=O)N=Nc1c(O)n(CC)c2ccccc12	-10	-1	2	97	1	-4	-2
CCOC(=O)C(CCCOc1ccc(C)cc1)C(=O)OCC	22	2	-9	101	3	9.6*	-6
C=C(C)c1cccc(C(C)(C)NC(=O)Nc2ccc(OC)nc2)c1	13	-8	-4	102	-9	1	.
O=C(Nc1cccc2ccccc12)N(CCO)C1CCS(=O)(=O)C1 (stereo not given)	0	-10	-3	99	-13	-4	.
O=C(COC(=O)CCC(=O)c1ccccc1)NCCc1ccccc1	-12	-9	-2	109	?	-5	.
COc1ccc(CNS(=O)(=O)c2ccc(C3CNC(=O)C3)cc2)cc1 (stereo not given)	11	-1	-5	94	4	12*	2
SMILES	PolyA inhibitor	PKA-R2B act	PKA-R1A act	Yeast superoxide	JMJD2C inh	V-ATPase pHluor	V-ATPase pH SP	others
O=C(Nc1ccccc1N1CCCCC1)C1CC(=O)N(c2ccccc2F)C1 (stereo not given)	.	-10	10	121	-1	0	.
O=C(c1ccc(CS(=O)c2ccc(Br)cc2)o1)N1CCN(C2CCCCC2)CC1 (stereo not given)	.	-7	2	.	.	79*	2
O=C(Nc1ccccc1)c1cccc(C(=O)Nc2ccccc2)n1	-8	3	-2	106	5	5	.
O=C(Nc1cc2c(cc1Br)OCCCO2)c1cccnc1	12	8	-3	99	11	9.4*	6
Cc1ccsc1CN1CC(=O)N(c2c(C)cccc2C)C1=S	-8	-10	-15	112	5	7.4*	0
O=C(Nc1ccccc1N1CCOCC1)c1ccc([N+](=O)[O-])o1	-21	-3	8	114	-5	25*	90*
O=C(c1ccc(Cl)cc1)[C@@H]1[C@@H]2C(=O)N(c3ccccc3)C(=O)[C@@H]2C2c3ccccc3C=NN21 (stereo not given in full)	12	26*	-1	83	-7	10*	-2	R2B FP artifact=4;PKA-R2B act conf=0
O=C(Cn1cnc(S(=O)(=O)N2CCCCC2)c1)NCc1ccco1	0	-1	1	94	8	-1	.
COc1ccc2c(c1)C(CC(=O)NN)CCC2 (stereo not given)	.	0	-9	.	.	13*	0
C/C(CC1CC(C)OC1=O)=N\NC(N)=S (stereo not given)	2	1	9	95	-1	1	.
O=C(CN1CCN(c2ccc([N+](=O)[O-])cc2)CC1)Nc1nccs1	-24	-24	3	95	-1	-2	.
O=C(Nc1ccc2nccnc2c1)Nc1ccccc1Cl	-5	10	-7	77	12	-4	.
CCOc1cc2[nH]c(=S)n(C3CC3)c(=O)c2cc1OCC	14	-5	-6	101	-38	12*	-1
